Compounds with a hit are over-represented: about 19% of the library has one in this group of screens.
TDP1 inh = TDP1 (human) enzyme inhibition; actives 0.28% (n = 350,000); recombinant TDP1, AlphaScreen DNA substrate cleavage; Potency, µM (top dose mostly 130 µM), actives largely listed as inhibitors; Q9NUW8; further: nearly all actives have a fitted effect of over 40% in size
Target sequence (Q9NUW8 whole entry, looked up): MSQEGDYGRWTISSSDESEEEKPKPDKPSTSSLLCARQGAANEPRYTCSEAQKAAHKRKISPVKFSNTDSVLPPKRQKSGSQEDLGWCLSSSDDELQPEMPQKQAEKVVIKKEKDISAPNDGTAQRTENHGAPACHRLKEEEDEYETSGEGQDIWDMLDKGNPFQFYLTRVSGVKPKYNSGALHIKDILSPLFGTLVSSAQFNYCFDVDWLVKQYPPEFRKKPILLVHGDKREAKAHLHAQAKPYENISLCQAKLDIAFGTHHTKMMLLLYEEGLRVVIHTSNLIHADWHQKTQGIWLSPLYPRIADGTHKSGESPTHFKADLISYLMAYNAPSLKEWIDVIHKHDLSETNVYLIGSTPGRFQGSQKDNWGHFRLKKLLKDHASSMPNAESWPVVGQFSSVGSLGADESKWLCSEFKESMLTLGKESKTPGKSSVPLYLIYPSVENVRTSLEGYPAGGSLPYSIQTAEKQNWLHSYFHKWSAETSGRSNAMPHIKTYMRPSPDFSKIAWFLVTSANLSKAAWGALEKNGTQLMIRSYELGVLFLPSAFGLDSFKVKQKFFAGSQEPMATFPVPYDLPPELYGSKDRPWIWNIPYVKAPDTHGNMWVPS
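AlphaScreen read-out: signal falls as enzyme removes the 3' tyrosine-FITC from a 5'-biotinylated DNA oligo (15 nM, 5 min, RT). Enzyme was E. coli-made recombinant Tdp1 at 1 nM, exposed to compound for 15 min beforehand; beads 10 ug/ml, 10 min.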
Giardia killer = Giardia lamblia killing | Giardia lamblia trophozoite viability | activity change, % at 7.66 µM, hits read low | AID 540267 | actives 0.15% (n = 340,000); in the data active means activity change below about -80%; inconclusive means between about -30% and that limit;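 further: parasites exposed to compound for two days anaerobically before the ATP read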
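Killing of trophozoites was scored by loss of ATP luminescence after a 48 hrs anaerobic exposure to compounds at 37 deg C, using 100 cells per well.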
DT40 TDP1 CPT = growth inhibition of DT40 Tdp1-/-;hTDP1 cells with camptothecin (screen for TDP1 inhibitors); Potency, µM (doses to about 46.2 µM), hits mostly inhibitors; actives 12% (n = 420,000); chicken DT40 Tdp1-/-;hTDP1 cells + 20 nM CPT, ATP luminescence, 48 h; AID 686979; further: nearly all actives have a fitted effect of over 55% in size
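Chicken DT40 Tdp1-/- cells complemented with human TDP1, 400 cells/well, exposed to compounds plus 20 nM camptothecin for at least 48 h at 37 C; viability read as ATP content by CellTiter-Glo luminescence.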
DT40 TDP1 no CPT = qHTS for Inhibitors of human tyrosyl-DNA phosphodiesterase 1 (TDP1): qHTS in cells in absence of CPT | DT40 Tdp1-/- hTDP1 cells, no CPT, ATP luminescence, 48 h | Potency, µM (top dose mostly 46.2 µM), hits mostly inhibitors | actives 15% (n = 420,000) | AID 686978, 2013; further: nearly all actives have a fitted effect of over 55% in size
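Growth of hTDP1-complemented DT40 Tdp1-knockout cells is measured by ATP luminescence after at least 48 hr compound exposure at 37 °C, with DMSO substituting for the 20 nM CPT used in the parallel screen.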
ELG1 DNA repair = blocks ELG1-dependent DNA repair in HEK293T cells; actives 2.3% (n = 330,000); HEK293T ELG1-luciferase reporter, luminescence, 16 h; DNA damage induced by 5-fluorouridine; Potency, µM (series often up to 46.1 µM), most hits filed as inhibitors; further: nearly all actives have a fitted effect of over 55% in size
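5-Fluorouridine DNA damage + compound/DMSO, 2,000 cells/well, 16 h, 37 °C/5% CO2. ONE-Glo, 30 min RT, luminescence. Readout = decrease in reporter signal.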
IL-1B inflam inh = inflammasome signaling inhibition, IL-1 beta readout | THP-1 LPS/ATP IL-1B secretion, AlphaLISA, 16 h; hits give low values | activity change, % at 57.5 µM | actives 4.7% (n = 360,000) | AID 743279; in the data active means activity change below about -50%; inconclusive means mostly about -30% to -49%
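THP-1 cells pretreated 1 hr with compounds (up to 57.5 uM final), then stimulated with LPS (250 ng/mL final) plus ATP (1.25 mM final); secreted IL-1B measured by AlphaLISA after 16 hr, decreased signal indicating inhibition.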
Of the large screens only hits and unclear results are named; the others gave an inactive call. Unless noted, the call rests on the fitted dose curve; in most records, active means well fitted curve in the direction sought with a large enough effect; inconclusive means small, poorly fitted or top-dose-only effect, or another doubt; inactive means no such curve, though single readings can be large; an effect the other way counts as inactive or inconclusive.

CSc1ccccc1C(=O)C1CCCN(Cc2cnn(-c3ccccc3)c2)C1 (configuration not stated)	DT40 TDP1 no CPT inconclusive (no result: TDP1 inh)
O=C(NCCc1ccccc1)C(=O)NCC1CCNCC1	none (no result: Giardia killer, DT40 TDP1 CPT, DT40 TDP1 no CPT, IL-1B inflam inh)
Cc1ccc(Cn2c(C3CCCN3c3nc(-c4ccc(F)cc4)cs3)nc3cc(C(F)(F)F)ccc32)cc1 (configuration not stated)	DT40 TDP1 CPT 18µM, DT40 TDP1 no CPT 21µM (no result: TDP1 inh, ELG1 DNA repair)
O=C(Cn1nc(Cl)nc1Cl)c1ccc(F)cc1	none
Cc1cc(C(=O)Nc2ccc3[nH]ccc3c2)no1	ELG1 DNA repair inconclusive
Cc1ccc(-n2nc(C(=O)N3CCN(c4cccc(C(F)(F)F)c4)CC3)c3c4ccccc4n(C)c3c2=O)cc1	DT40 TDP1 CPT inconclusive, DT40 TDP1 no CPT inconclusive (no result: Giardia killer, ELG1 DNA repair, IL-1B inflam inh)
COc1ccc(C(=O)Nc2nc3n(n2)C(c2ccc(Cl)cc2)C=C(c2ccccc2)N3)cc1OC (configuration not stated)	DT40 TDP1 CPT 15µM, DT40 TDP1 no CPT 15µM (no result: Giardia killer, ELG1 DNA repair, IL-1B inflam inh)
CCC(=O)NC(c1ccccc1Cl)c1c(O)ccc2ccccc12 (configuration not stated)	DT40 TDP1 CPT 16.4µM, DT40 TDP1 no CPT inconclusive
CC1C/C(=N\NC(=O)c2cccnc2)CC(C)(C)C1 (configuration not stated)	none
COc1cccc(-c2cc(C(=O)NCC3CCCO3)c3ccccc3n2)c1 (configuration not stated)	DT40 TDP1 no CPT 18µM, ELG1 DNA repair inconclusive
Cc1ccc(/C([O-])=C(/C(=S)Nc2ccc(SC(F)F)cc2)[n+]2ccccc2)cc1[N+](=O)[O-]	DT40 TDP1 CPT inconclusive, DT40 TDP1 no CPT 12µM
C[C@@H](C(=O)CC(=O)OC(C)(C)C)[C@@H](O)c1c(F)cccc1Cl	none
CC1CN(CC(=O)NCC2(N3CCOCC3)CCCC2)Cc2cc(Cl)ccc2O1 (configuration not stated)	DT40 TDP1 no CPT inconclusive (no result: TDP1 inh, Giardia killer, ELG1 DNA repair, IL-1B inflam inh)
CC(C)c1ccc(NC(=O)C(Cc2ccccc2)n2cccc2)cc1 (configuration not stated)	DT40 TDP1 CPT 21µM, DT40 TDP1 no CPT 16µM (no result: Giardia killer, ELG1 DNA repair, IL-1B inflam inh)
Cc1ccc(C)c(NC(=O)CN2C(=O)COc3ccc(S(=O)(=O)N4CCCC4)cc32)c1	none
CNC(=O)c1cc(S(=O)(=O)NCc2ccncc2)ccc1OC	none
Cc1ccc(NCc2cccn2-c2nnc(N3CCC(C(=O)NC(C)C)CC3)s2)cc1	DT40 TDP1 CPT inconclusive, DT40 TDP1 no CPT inconclusive (no result: Giardia killer, ELG1 DNA repair, IL-1B inflam inh)
COc1ccccc1CCn1cnc(-c2ccc(Br)cc2)c1C(C)C	DT40 TDP1 CPT 15µM, DT40 TDP1 no CPT 18µM (no result: TDP1 inh, Giardia killer, ELG1 DNA repair)
CC(=O)c1ccc(C(=O)Nc2ccc(N3CCOCC3)cc2)cc1	ELG1 DNA repair inconclusive
COc1ccc(C(CCN2CCCC(C)C2)c2c(OC)cc(OC)c3c(C)cc(=O)oc23)cc1 (configuration not stated)	DT40 TDP1 CPT 13µM, DT40 TDP1 no CPT 23µM, ELG1 DNA repair inconclusive
CCN(CC)C(=O)c1scc2c1OCCO2	ELG1 DNA repair inconclusive, IL-1B inflam inh -56.1
Cc1oc(-c2ccc(Cl)cc2)nc1Cn1c(=O)cc(-c2ccccc2)c2c(C)nn(C)c21	none (no result: Giardia killer, ELG1 DNA repair, IL-1B inflam inh)
NC(=O)CC(NC(=O)c1ccccc1)c1ccc(N2CCC(Br)CC2)c([N+](=O)[O-])c1 (configuration not stated)	DT40 TDP1 CPT 18.4µM, DT40 TDP1 no CPT 10.3µM, ELG1 DNA repair inconclusive
CC(C)(C)c1ccc(OCc2ccc(C(=O)N3CCOCC3)o2)cc1	DT40 TDP1 CPT inconclusive, DT40 TDP1 no CPT 26µM, ELG1 DNA repair inconclusive
COc1ccc(N/C=C/C(=O)c2ccccc2)cc1	DT40 TDP1 no CPT inconclusive, ELG1 DNA repair inconclusive (no result: TDP1 inh)
Cc1cc(-c2ccnc(-n3ncc(C(=O)N(C)CC(O)c4ccccc4)c3C)n2)c(C)s1 (configuration not stated)	none (no result: TDP1 inh, Giardia killer, ELG1 DNA repair, IL-1B inflam inh)

Source: PubChem
